Measured values as given in PubChem BioAssay AID1159580 (chemical genetic matrix, 2015).
About 2,000 (36%) of roughly 5,500 compounds were called active. Not shown: some 18% with an inconclusive outcome. Rule as the data show it: active = normalized growth mostly below about 0.91 (no sharp cut-off); inconclusive = no clear call, values can overlap the other calls; inactive = mostly above about 0.92. Some of the results follow.

Assay: chemical genetic growth profiling, strain panel (AID 1159580);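 also: tested at 20 µM; growth read once vehicle control cultures reached saturation at 30 °C; 1 = growth at the plate median or of vehicle wells; lower values mean less growth of the strain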
Details: growth OD

Measured: normalized growth

O=C(Oc1cc(O)cc2c1C[C@@H](OC(=O)c1cc(O)c(O)c(O)c1)[C@@H](c1cc(O)c(O)c(O)c1)O2)c1cc(O)c(O)c(O)c1
active: S. cerevisiae deletion strains, locus YJR043C, strain POL32, hits give low values 0.13 | S. cerevisiae deletion strains, locus YKR001C, strain vps1, hits give low values 0.599 | S. cerevisiae deletion strains, locus YLR039C, strain RIC1, hits give low values 0.233 | S. cerevisiae deletion strains, locus YLR058C, strain SHM2, hits give low values 0.141 | S. cerevisiae deletion strains, locus YLR268W, strain sec22, hits give low values 0.414 | S. cerevisiae deletion strains, locus YLR330W, strain CHS5, hits give low values 0.613 | S. cerevisiae deletion strains, locus YLR342W, strain FKS1 (second series), hits give low values 0.198 | S. cerevisiae deletion strains, locus YLR371W, strain rom2, hits give low values 0.602 | S. cerevisiae deletion strains, locus YLR418C, strain cdc73, hits give low values 0.341 | S. cerevisiae deletion strains, locus YML016C, strain PPZ1, hits give low values 0.083 | S. cerevisiae deletion strains, locus YML032C, strain rad52, hits give low values 0.857 | S. cerevisiae deletion strains, locus YML124C, strain tub3, hits give low values 0.824 | S. cerevisiae deletion strains, locus YMR223W, strain ubp8, hits give low values 0.666 | S. cerevisiae deletion strains, locus YMR307W, strain GAS1, hits give low values 0.448 | S. cerevisiae deletion strains, locus YNL067W, strain RPL9B, hits give low values 0.366 | S. cerevisiae deletion strains, locus YNL233W, strain BNI4, hits give low values 0.455 | S. cerevisiae deletion strains, locus YNR052C, strain pop2, hits give low values 0.436 | S. cerevisiae deletion strains, locus YOL147C, strain pex11, hits give low values 0.779 | S. cerevisiae deletion strains, locus YOR061W, strain CKA2, hits give low values 0.218 | S. cerevisiae deletion strains, locus YOR069W, strain VPS5, hits give low values 0.182 | S. cerevisiae deletion strains, locus YOR136W, strain idh2, hits give low values 0.795 | S. cerevisiae deletion strains, locus YOR144C, strain elg1, hits give low values 0.814 | S. cerevisiae deletion strains, locus YOR184W, strain ser1, hits give low values 0.445 | S. cerevisiae deletion strains, locus YPL055C, strain LGE1, hits give low values 0.139 | S. cerevisiae deletion strains, locus YPR163C, strain tif3, hits give low values 0.87 | S. cerevisiae deletion strains, locus YPR167C, strain met16, hits give low values 0.847 | S. cerevisiae deletion strains, strain wtn01, hits give low values 0.433 | S. cerevisiae strains, strain wild type, hits give low values 0.0757
inactive: S. cerevisiae deletion strains, locus YJL187C, strain SWE1, hits give low values 1.02 | S. cerevisiae deletion strains, locus YJR066W, strain TOR1, hits give low values 0.949 | S. cerevisiae deletion strains, locus YKL009W, strain mrt4, hits give low values 1.02 | S. cerevisiae deletion strains, locus YKL068W, hits give low values 0.985 | S. cerevisiae deletion strains, locus YKL085W, strain MDH1 (second series), hits give low values 1.03 | S. cerevisiae deletion strains, locus YKL085W, strain MDH1, hits give low values 1.03 | S. cerevisiae deletion strains, locus YKL160W, strain elf1, hits give low values 1.01 | S. cerevisiae deletion strains, locus YKR026C, strain gcn3, hits give low values 0.984 | S. cerevisiae deletion strains, locus YKR091W, strain srl3, hits give low values 1.01 | S. cerevisiae deletion strains, locus YLL001W, strain dnm1, hits give low values 1.01 | S. cerevisiae deletion strains, locus YLL026W, hits give low values 1.01 | S. cerevisiae deletion strains, locus YLL041C, strain sdh2, hits give low values 1.01 | S. cerevisiae deletion strains, locus YLR027C, strain aat2, hits give low values 0.996 | S. cerevisiae deletion strains, locus YLR102C, strain apc9, hits give low values 0.948 | S. cerevisiae deletion strains, locus YLR113W, strain HOG1, hits give low values 1.06 | S. cerevisiae deletion strains, locus YLR221C, strain rsa3, hits give low values 1.03 | S. cerevisiae deletion strains, locus YLR258W, strain gsy2, hits give low values 1.01 | S. cerevisiae deletion strains, locus YLR262C, strain YPT6 (second series), hits give low values 1.01 | S. cerevisiae deletion strains, locus YLR320W, strain mms22, hits give low values 1.04 | S. cerevisiae deletion strains, locus YLR342W, strain FKS1, hits give low values 1.04 | S. cerevisiae deletion strains, locus YLR357W, strain rsc2, hits give low values 1.01 | S. cerevisiae deletion strains, locus YLR370C, strain arc18, hits give low values 1.01 | S. cerevisiae deletion strains, locus YLR384C, strain iki3, hits give low values 0.998 | S. cerevisiae deletion strains, locus YML120C, strain ndi1, hits give low values 1.01 | S. cerevisiae deletion strains, locus YMR078C, strain ctf18, hits give low values 0.938 | S. cerevisiae deletion strains, locus YMR125W, strain sto1, hits give low values 0.985 | S. cerevisiae deletion strains, locus YMR129W, hits give low values 1.01 | S. cerevisiae deletion strains, locus YMR205C, strain PFK2, hits give low values 1.02 | S. cerevisiae deletion strains, locus YMR231W, strain pep5, hits give low values 0.981 | S. cerevisiae deletion strains, locus YNL071W, strain lat1, hits give low values 1.02 | S. cerevisiae deletion strains, locus YNL183C, strain NPR1, hits give low values 0.943 | S. cerevisiae deletion strains, locus YNL209W, strain ssb2, hits give low values 0.991 | S. cerevisiae deletion strains, locus YNL248C, strain rpa49, hits give low values 1.03 | S. cerevisiae deletion strains, locus YNL250W, strain rad50, hits give low values 0.953 | S. cerevisiae deletion strains, locus YNL271C, strain bni1, hits give low values 0.941 | S. cerevisiae deletion strains, locus YNL298W, strain CLA4, hits give low values 0.948 | S. cerevisiae deletion strains, locus YNL307C, strain MCK1, hits give low values 0.915 | S. cerevisiae deletion strains, locus YNL322C, strain KRE1 (second series), hits give low values 1.01 | S. cerevisiae deletion strains, locus YNR049C, strain mso1, hits give low values 1.03 | S. cerevisiae deletion strains, locus YOL012C, strain htz1 0.207 | S. cerevisiae deletion strains, locus YOR001W, strain rrp6, hits give low values 1.02 | S. cerevisiae deletion strains, locus YOR070C, strain gyp1, hits give low values 1 | S. cerevisiae deletion strains, locus YOR080W, strain dia2, hits give low values 1.02 | S. cerevisiae deletion strains, locus YOR083W, strain WHI5, hits give low values 0.999 | S. cerevisiae deletion strains, locus YOR106W, strain vam3, hits give low values 0.989 | S. cerevisiae deletion strains, locus YOR231W, strain MKK1, hits give low values 1.02 | S. cerevisiae deletion strains, locus YOR265W, strain rbl2, hits give low values 1.02 | S. cerevisiae deletion strains, locus YOR270C, strain vph1, hits give low values 1.06 | S. cerevisiae deletion strains, locus YOR290C, strain snf2, hits give low values 0.988 | S. cerevisiae deletion strains, locus YOR316C, strain cot1, hits give low values 0.947 | S. cerevisiae deletion strains, locus YPL051W, strain arl3, hits give low values 1 | S. cerevisiae deletion strains, locus YPL078C, strain atp4, hits give low values 0.983 | S. cerevisiae deletion strains, locus YPL106C, strain sse1, hits give low values 1.01 | S. cerevisiae deletion strains, locus YPL240C, strain hsp82, hits give low values 1.01 | S. cerevisiae deletion strains, locus YPL256C, strain CLN2, hits give low values 1.07 | S. cerevisiae deletion strains, locus YPR119W, strain clb2, hits give low values 0.972 | S. cerevisiae deletion strains, locus YPR141C, strain kar3, hits give low values 0.974
